Most compounds without a hit are left out; they make up all but 19% or so of the library.
TDP1 cell noCPT: qHTS for Inhibitors of human tyrosyl-DNA phosphodiesterase 1 (TDP1): qHTS in cells in absence of CPT; DT40 Tdp1-/- hTDP1 cells, no CPT, ATP luminescence, 48 h; Potency, µM (highest dose often 46.2 µM), for inactives: at the top dose activity change, negative = growth inhibition, actives largely listed as inhibitors; 420,000 compounds, 15% hits; note: potency is the fitted concentration of half-maximal effect; nearly all actives have a fitted effect of over 55% in size
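DT40 Tdp1-/-;hTDP1 cells, no CPT (DMSO vehicle only), 400 cells/well; compounds pin-transferred; ≥48 hr, 37 °C; CellTiter-Glo 30 min RT dark, luminescence read.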
HT1080 IDH1KD tx: HT-1080 IDH1 knockdown cell toxicity (counter line) | 360,000 compounds, 2% hits | AID 686971 | Potency, µM (titrated, usually from 46.1 µM), for the others: at the highest dose activity, negative = toxicity, most hits filed as cytotoxic | HT-1080 IDH1 knockdown viability, ATP luminescence, 48 h;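 note: potency is the fitted concentration of half-maximal effect; 0% = DMSO wells and -100% = cell-free medium wells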
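CellTiter-Glo luminescence after 48 h compound exposure at 37 degrees C of IDH1-knockdown HT-1080 cells in 5% FBS RPMI. %Activity scaled between DMSO wells and cell-free media wells, with curves fitted and assigned curve classes.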
IL1B secr inh: inflammasome signaling inhibition, IL-1 beta readout; 360,000 compounds, 4.7% hits; activity change, % at 57.5 µM; THP-1 LPS/ATP IL-1B secretion, AlphaLISA, 16 h; hits give low values; in the data active = activity change below about -50%; inconclusive = mostly about -30% to -49%
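Secreted IL-1B measured by AlphaLISA bead assay after 16 h compound exposure of THP-1 cells; compounds (final up to 57.5 uM) added 1 h before LPS (250 ng/mL) and ATP (1.25 mM) stimulation; lower signal means less secretion.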
ELG1 DNA repair: ELG1-dependent DNA repair inhibition | HEK293T ELG1-luciferase reporter, luminescence, 16 h; DNA damage induced by 5-fluorouridine | Potency, µM (top dose mostly 46.1 µM), inactives show top-dose activity change, negative = inhibition, most hits filed as inhibitors | 330,000 compounds, 2.3% hits; note: potency is the fitted concentration of half-maximal effect; nearly all actives have a fitted effect of over 55% in size
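Cells (2,000 per well) received 5-fluorouridine plus test compound or DMSO and were incubated 16 hr at 37 °C, 5% CO2. Luciferase activity was read by luminescence 30 min after ONE-Glo addition; signal suppression marked inhibition of damage-induced ELG1 function.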
HT1080NT lethal: kills 2HG-producing HT-1080-NT fibrosarcoma cells | HT-1080-NT fibrosarcoma viability, CellTiter-Glo ATP luminescence, 48 h | 360,000 compounds, 1.6% hits | Potency, µM (top dose mostly 46.1 µM), inactives show at the highest dose activity, negative = less viability, most hits filed as cytotoxic;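 note: NT is the 2HG producing partner of a matched IDH1 knockdown line; potency is the fitted concentration of half-maximal effect; 0% = DMSO-treated cells and -100% = media-only wells without cells; nearly all actives have a fitted effect of over 55% in size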
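Viability by CellTiter-Glo luminescence after 48 h compound exposure at 37C of HT-1080-NT cells (750/well, RPMI, 5% FBS). % activity scaled between DMSO wells and medium-only wells, then curve-fitted and categorized by curve class.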
TDP1 cell CPT: growth inhibition of DT40 Tdp1-/-;hTDP1 cells with camptothecin (screen for TDP1 inhibitors); chicken DT40 Tdp1-/-;hTDP1 cells + 20 nM CPT, ATP luminescence, 48 h; Potency, µM (doses to about 46.2 µM), inactives show at the top dose activity change, negative = growth inhibition, usual class: inhibitors; 420,000 compounds, 12% hits; note: potency is the fitted concentration of half-maximal effect; nearly all actives have a fitted effect of over 55% in size
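Cell growth measured by CellTiter-Glo luminescence after a minimum 48 h, 37 C compound exposure with 20 nM CPT in Tdp1-knockout DT40 cells stably expressing hTDP1, seeded 400/well; qHTS titration format.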
The depositor's hits bear a star; ? = inconclusive; · = not tested or not shown; ! = a repeat was not active; [ ] = dose if it differs, or a comment. Unless noted, calls come from the whole dose curve; as a rule, active = well fitted curve in the direction sought with a large enough effect; inconclusive = small, poorly fitted or top-dose-only effect, or another doubt; inactive = no such curve, though single readings can be large; an effect the other way counts as inactive or inconclusive. Unless noted, % is set by controls: 0 for no effect and ±100 for the full control effect.

SMILES | TDP1 cell noCPT | HT1080 IDH1KD tx | IL1B secr inh | ELG1 DNA repair | HT1080NT lethal | TDP1 cell CPT
CC(=O)Nc1nc2n(n1)C(c1ccc(F)cc1)C=C(c1ccccc1)N2 (centres undefined) | 18µM* | -2% | 3 | ? | -1% | ?
CC(=O)Nc1ccc(NC(=O)c2c(C)nn(Cc3ccccc3Cl)c2C)cc1 | -2% | 11% | -5 | 15% | 18% | 6%
Cc1ccc(S(=O)(=O)N(C)C)cc1NC(=O)COC(=O)C1CC1 | 7% | 4% | 6 | 26% | 6% | 7%
COc1cccc(Cn2c(C3CC3)nc3ccc(NC(=O)c4ccco4)cc3c2=O)c1 | · | · | · | 23µM* | · | ·
C/C(=N\NC(=O)c1csc2ccccc12)c1ccc(O)cc1 | 9.2µM* | 1% | -8 | -5% | -1% | ?
CCOc1c(OC)cccc1C1CC(=O)Nc2cc3c(cc21)OCCO3 (centres undefined) | ? | ? | 3 | ? | ? | ?
CCN1CCN(c2ccc(S(=O)(=O)N3CCOCC3)cc2NC(=O)c2cc(Cl)nc3ccccc23)CC1 | 16µM* | 6% | -17 | 19% | 3% | ?
CCOC(=O)c1sc(NC(=O)c2cc(-c3ccccc3)nc3ccccc23)c(C#N)c1C | 5.8µM* | 5.2µM* | -62* | ? | 2.9µM* | 7.3µM*
CCOc1ccccc1/C=N/NC(=O)C[n+]1ccccc1 | 1% | 5% | 16 | 10% | 5% | 0%
COC(=O)c1cc(OC)c(OC)cc1NC(=O)c1cc(C(C)(C)C)oc1C | -1% | 8% | 33 | ? | ? | ?
CCCC(=O)OCCNc1cc(SCc2ccco2)c2nonc2c1[N+](=O)[O-] | ? | 23µM* | ? | -1% | ? | ?
COc1ccc(N(C)S(=O)(=O)c2cccc(C(=O)OCC(=O)c3c(N)n(C)c(=O)n(C)c3=O)c2)cc1 | 13µM* | -2% | -4 | 18µM* | -13% | 23µM*
CCn1c(SCC(=O)Nc2ccc(C)cc2)nnc1-c1ccccn1 | -13% | 8% | -16 | ? | 15% | ?
NC(=O)N/N=C/c1cc(Br)ccc1OCC(=O)NCc1ccccc1 | ? | -8% | 44 | -17% | -7% | 9%
Cc1ccc(COC(=O)NCc2cccnc2)cc1 | 7% | 13% | 41 | 1% | 1% | -2%
CC(C)(C)NC(=O)CN(C(=O)CCC(=O)Nc1nccs1)c1cccc(C(F)(F)F)c1 | 1% | 10% | -14 | ? | -3% | -3%
COc1cccc(CNC(=O)c2ccc3c(c2)c(C)c(C)n3Cc2ccccc2)c1OC | 23µM* | · | · | · | · | 21µM*
OC(COc1ccc2ccccc2c1Br)Cn1cnc(-c2ccccc2)c1 (centres undefined) | ? | ? | -96* | -3% | ? | ?
O[C@@H]([C@H](O)[C@H](O)CBr)[C@H](O)CBr | 12µM*! | 10% | 29 | · | 22% | 18µM*!
Cc1oc2cc(OC(C)C(=O)O)ccc2c(=O)c1Oc1ccccc1 (centres undefined) | -2% | -2% | 5 | 3% | -3% | -2%
CC1(C)Cc2c(C#N)c(N3CCN(C(=O)c4ccco4)CC3)nc(-c3ccco3)c2CS1 | ? | 6% | -4 | ? | 4% | -30%
CCC(NC(=O)c1cc(COc2ccc(OC)cc2Cl)on1)c1ccncc1 (centres undefined) | 12µM* | -11% | -9 | ? | 0% | ?
CCOc1ccc(NC(=S)NC(=O)/C=C/c2ccc(C)cc2)c([N+](=O)[O-])c1 | 13µM* | -20% | -2 | 6% | -18% | 15µM*
CCCCC/C=C\C[C@@H](O)/C=C/C=C/C=C\[C@@H](O)CCCC(=O)O | -4%[0.628 µM] | · | · | · | · | -4%[0.628 µM]
CCOc1cc(N2CCOCC2)c(OCC)cc1NC(=O)Cc1cccc2ccccc12 | ? | ? | 27 | 18µM* | -22% | ?
SMILES | TDP1 cell noCPT | HT1080 IDH1KD tx | IL1B secr inh | ELG1 DNA repair | HT1080NT lethal | TDP1 cell CPT
COc1ccc(-c2noc(CSc3nnc(-c4ccncc4)n3-c3ccc(F)cc3)n2)cc1OC | ? | -29%[9.24 µM] | ? | ? | ? | ?
Cc1ccccc1OCCn1cc(C(=O)O)c2ccccc21 | 12% | 2% | -6 | 4% | 3% | 13%
CCOc1ccc(-c2nc(-c3cccnc3)no2)cc1 | ? | 2% | ? | ? | 3% | -25%
COc1ccc(N2CCC(CNC(=S)Nc3cccc(C)c3)C2)cc1 (centres undefined) | ? | 1% | -77* | -4% | -5% | ?
CCCCc1nn2c(=O)cc(COC(=O)C3CCCCC3)nc2s1 | -16% | · | · | · | · | -25%
Cc1nnc(SCC(=O)Nc2cc(S(=O)(=O)N3CCCC3)ccc2Cl)n1C1CC1 | -18% | 5% | 20 | 0% | 1% | -17%
CC(C)=CCCC(C)CN1CCC(N2CCC(C(=O)NC(C)C)CC2)CC1 (centres undefined) | 16µM* | -8% | -25 | -10% | -3% | 23µM*
CNC[C@@H]1Oc2cc(Br)ccc2S(=O)(=O)N([C@H](C)CO)C[C@@H]1C | ? | 19% | ? | · | -4% | -11%
Fc1ccc(NC(=S)N2CCc3ccccc32)cc1 | -12% | 3% | 15 | 20% | 2% | 6%
O=C(O)/C=C/c1ccc([N+](=O)[O-])o1 | -28% | -1% | -20 | ? | 1% | -2%
O=[N+]([O-])c1ccccc1NCCOc1ccccc1 | -2% | -1% | -6 | ? | -1% | -7%
COc1cc(C(=O)O)c([N+](=O)[O-])c(OC)c1OC | 10% | 5% | -3 | 10% | 0% | 0%
CCCn1c(=O)c2sccc2n2c(CCCC(=O)N3CCN(c4cccc(C)c4C)CC3)nnc12 | 18µM* | · | · | · | · | 21µM*
Cc1cccc(OC(=O)Cn2c(C(F)(F)F)nc3ccccc32)c1 | ? | 17% | 47 | 25% | 16% | ?
Cc1ccc(S(=O)(=O)Nc2cc(C(=O)NCCN(C)C)ccc2N2CCCCC2)cc1 | 16µM* | ? | ? | 12% | ? | ?
Cc1cc(C)n(-c2ccc(Cl)c(C(=O)Nc3ccc(-c4nnc5n4CCCCC5)cc3)n2)n1 | 1.8µM* | 8% | -12 | ? | 8% | 2.1µM*
CC(C)(C)C1CCC2(CC1)C(C#N)=C(SCC(=O)Nc1ccccc1)NC(=O)C2C#N (centres undefined) | ? | ? | -13 | ? | 15µM* | 16µM*

Assay outcomes (PubChem BioAssay)
